The record followed here is PubChem BioAssay.

Experiment [1] is described as follows: antimalarial activity against Dd2 strain (AID 2302;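 active means growth inhibition above 50% at the single 2 µM test dose, taken to imply half-maximal potency below 2 µM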;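 further: 0% = DMSO untreated growth and 100% = chloroquine plus artemisinin killed control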). To be noted: P. falciparum Dd2 in RBCs, LDH growth readout, 72 h; at 2 µM; stronger effect = higher value.
The nature of experiment [2]: HepG2 cytotoxicity, primary screen, cytotoxicity control for P. falciparum antimalarial project, cell-based, ATP luminescence (AID 2303;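 active means inhibition above 50%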;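 further: 0% = DMSO wells and 100% = digitonin-killed cells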). The note with it: HepG2 viability, 24-48 h, at 10 µM, stronger effect = higher value.
Experiment [3] addresses L-lactate dehydrogenase (Plasmodium falciparum (isolate CDC / Honduras)) (UniProt Q27743). Nature of the experiment: PfLDH activity inhibition – cell lysate, 3D7 strain, counter-screen for P. falciparum growth inhibition project (AID 2304).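 Further: 0% = vehicle and 100% = reference inhibitor.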 The note with it: P. falciparum 3D7 crude extract, LDH APAD/NBT absorbance; at 2 µM; stronger effect = higher value. For orientation: The purpose of a counterscreen is to sort out artefacts and off-target activity.

The nature of experiment [4]: inhibition of 3D7 malaria parasite growth – strain 3D7 (AID 2306).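 Further: 0% = DMSO wells and 100% = chloroquine plus artemisinin control wells.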 To be noted: P. falciparum 3D7 erythrocytic growth, LDH absorbance, 72 h; at 2 µM; stronger effect = higher value.
Experiment [5] deals with Calcium-dependent protein kinase 1 (Plasmodium falciparum (isolate 3D7)) (UniProt P62344). Nature of the experiment: PfCDPK1 kinase inhibitors, biochemical, TCAMS library (AID 1159585; cut-off not given, nearly all actives have IC50 up to about 0.98 µM;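 further: inhibitors leave more ATP so luminescence rises with inhibition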). The note with it: recombinant PfCDPK1, Kinase-Glo ATP depletion luminescence. A general note: In Kinase-Glo more light means more ATP remaining.
Sequence of Calcium-dependent protein kinase 1 (Plasmodium falciparum (isolate 3D7)) (P62344 whole entry, looked up): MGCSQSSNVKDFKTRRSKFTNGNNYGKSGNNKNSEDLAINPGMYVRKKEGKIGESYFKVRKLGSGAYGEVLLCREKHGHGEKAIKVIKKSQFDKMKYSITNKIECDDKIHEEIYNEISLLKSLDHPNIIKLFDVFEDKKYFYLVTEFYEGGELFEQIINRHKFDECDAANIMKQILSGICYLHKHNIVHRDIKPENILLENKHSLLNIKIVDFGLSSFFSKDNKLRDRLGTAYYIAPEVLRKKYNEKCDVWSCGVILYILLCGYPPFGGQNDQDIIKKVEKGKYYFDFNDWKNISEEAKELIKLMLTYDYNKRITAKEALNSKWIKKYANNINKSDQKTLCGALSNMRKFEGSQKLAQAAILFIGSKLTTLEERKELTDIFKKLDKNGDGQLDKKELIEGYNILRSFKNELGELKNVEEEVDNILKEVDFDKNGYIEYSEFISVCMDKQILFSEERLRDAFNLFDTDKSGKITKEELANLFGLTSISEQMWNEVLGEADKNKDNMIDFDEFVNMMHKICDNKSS
The target of experiment [6] is Plasmodium falciparum protein kinase 6 (PK6, PF3D7_1337100) (UniProt Q8IDW1). Nature of the experiment: PfPK6 kinase inhibitors, biochemical, TCAMS library (AID 1159586). To be noted: recombinant PfPK6, Kinase-Glo ATP depletion luminescence.
Sequence of Plasmodium falciparum protein kinase 6 (PK6, PF3D7_1337100) (Q8IDW1 1-305): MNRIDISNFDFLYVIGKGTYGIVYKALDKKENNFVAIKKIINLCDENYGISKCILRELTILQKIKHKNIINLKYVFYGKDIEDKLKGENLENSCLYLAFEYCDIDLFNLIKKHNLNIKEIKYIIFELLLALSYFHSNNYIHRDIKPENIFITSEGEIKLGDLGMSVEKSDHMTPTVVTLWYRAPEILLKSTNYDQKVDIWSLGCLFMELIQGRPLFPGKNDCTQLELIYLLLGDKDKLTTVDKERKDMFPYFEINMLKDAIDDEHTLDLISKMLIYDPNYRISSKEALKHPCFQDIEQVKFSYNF
The target of experiment [7] is Protein kinase 7 (PK7), Plasmodium falciparum 3D7 (PF3D7_0213400) (UniProt Q7YTF7). Nature of the experiment: inhibition of Plasmodium PK7 catalytic activity – biochemical, TCAMS antimalarial set, Kinase-Glo luminescence (AID 1159587). To be noted: recombinant PfPK7, Kinase-Glo ATP depletion luminescence.
Sequence of Protein kinase 7 (PK7), Plasmodium falciparum 3D7 (PF3D7_0213400) (Q7YTF7 1-343): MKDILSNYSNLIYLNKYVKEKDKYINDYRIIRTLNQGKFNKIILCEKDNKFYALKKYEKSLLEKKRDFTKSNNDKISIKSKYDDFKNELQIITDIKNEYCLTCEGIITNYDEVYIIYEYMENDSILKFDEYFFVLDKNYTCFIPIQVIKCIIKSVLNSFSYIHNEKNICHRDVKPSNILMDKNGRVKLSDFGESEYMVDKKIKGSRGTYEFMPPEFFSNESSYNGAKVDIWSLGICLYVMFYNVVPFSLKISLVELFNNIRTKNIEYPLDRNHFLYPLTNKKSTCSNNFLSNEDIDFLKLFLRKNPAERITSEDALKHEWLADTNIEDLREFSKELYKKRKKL
Experiment [8] concerns the target Calcium-dependent protein kinase 4 (Plasmodium falciparum (isolate 3D7)) (UniProt Q8IBS5). Nature of the experiment: PfCDPK4 kinase inhibitors, biochemical, TCAMS library (AID 1159588; cut-off not given, nearly all actives have IC50 up to about 0.91 µM). To be noted: recombinant PfCDPK4, Kinase-Glo ATP depletion luminescence.

Values without a mark were called inactive. For some of these results: Measured potencies and affinities stand elsewhere. Calls of active or inactive are those of the source. Unless noted, how the calls were made is not given here.

Sequence of Calcium-dependent protein kinase 4 (Plasmodium falciparum (isolate 3D7)) (Q8IBS5 whole entry, looked up): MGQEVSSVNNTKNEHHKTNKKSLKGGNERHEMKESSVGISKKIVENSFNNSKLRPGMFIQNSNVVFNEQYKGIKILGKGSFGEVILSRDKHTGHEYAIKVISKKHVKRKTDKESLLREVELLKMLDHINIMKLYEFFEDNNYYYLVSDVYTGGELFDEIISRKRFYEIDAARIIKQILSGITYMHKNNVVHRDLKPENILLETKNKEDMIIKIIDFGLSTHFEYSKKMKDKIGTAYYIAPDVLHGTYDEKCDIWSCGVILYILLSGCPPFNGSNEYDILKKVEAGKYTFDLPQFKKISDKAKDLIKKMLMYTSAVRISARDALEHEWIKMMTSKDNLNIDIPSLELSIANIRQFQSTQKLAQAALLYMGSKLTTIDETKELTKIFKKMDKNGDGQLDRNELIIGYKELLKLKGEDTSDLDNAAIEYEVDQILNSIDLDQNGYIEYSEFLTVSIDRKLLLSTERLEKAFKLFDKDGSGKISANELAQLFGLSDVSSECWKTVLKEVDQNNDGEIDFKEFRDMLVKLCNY
Sequence of L-lactate dehydrogenase (Plasmodium falciparum (isolate CDC / Honduras)) (Q27743 whole entry, looked up): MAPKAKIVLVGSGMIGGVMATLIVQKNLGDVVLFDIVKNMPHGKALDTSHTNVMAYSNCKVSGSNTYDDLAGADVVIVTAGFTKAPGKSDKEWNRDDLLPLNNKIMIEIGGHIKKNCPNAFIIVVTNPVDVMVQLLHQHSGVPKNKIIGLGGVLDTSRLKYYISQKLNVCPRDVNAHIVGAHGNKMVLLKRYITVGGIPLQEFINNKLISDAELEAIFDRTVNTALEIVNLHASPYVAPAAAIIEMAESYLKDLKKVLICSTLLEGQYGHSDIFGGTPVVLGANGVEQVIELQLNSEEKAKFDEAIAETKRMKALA

In the case of `COc1cc2nc(N3CCC(CNC(=O)c4cccc5cccnc45)CC3)nc(N)c2cc1OC`, the growth inhibition in experiment [1] is 33%; in experiment [4] it was 99% (active). Further, the inhibition is 34% in experiment [2] and -2% in experiment [3]. For the same molecule, the result in experiment [5], in experiment [6], in experiment [7] and in experiment [8] was inactive.

On to `Cc1ccc(O)c(C(=O)c2cc(C(=O)Nc3ccccc3C)c(=O)n(-c3ccccc3C)c2)c1`, for which the values for the growth inhibition in experiment [1] and in experiment [4] were 81% (active) and 98% (active), respectively. The inhibition in experiment [2] was -15%; in experiment [3] it was -8%. The result in experiment [5], in experiment [6], in experiment [7] and in experiment [8] was inactive.

As for `CCN1CCN(Cc2ccc(-c3ccc(NS(=O)(=O)c4cccc5cccnc45)cc3)cc2)CC1`, the figures for the growth inhibition in experiment [1] and in experiment [4] were 42% and 90% (active), respectively. In addition, the inhibition in experiment [2] was 29%; in experiment [3], -2%. In addition, the result in experiment [5], in experiment [6], in experiment [7] and in experiment [8] was inactive.

Take `COc1ccc(CNCc2ccc(F)cc2)cc1-c1ccc(S(=O)(=O)NCCN2CCCC2)c(C)c1`: the figures for the growth inhibition in experiment [1] and in experiment [4] were 56% (active) and 98% (active), respectively. The inhibition in experiment [2] was 55% (active); in experiment [3] it was -2%. Besides, the result in experiment [5], in experiment [6], in experiment [7] and in experiment [8] was inactive.

`COc1ccccc1N1CCN(CCCCN(C(=O)Nc2cccc(Cl)c2)C(=O)Nc2cccc(Cl)c2)CC1`: the growth inhibition in experiment [1] is 65% (active); in experiment [4], 100% (active). The values for the inhibition in experiment [2] and in experiment [3] were 4% and 7%, respectively. The result in experiment [5], in experiment [6], in experiment [7] and in experiment [8] was inactive.

As to `CCCCN1Cc2c(n(CC(=O)Nc3ccccc3)c3cc(-c4ccccc4)nn3c2=O)C1=O`, the growth inhibition in experiment [1] is 60% (active); in experiment [4], 92% (active). Further, the inhibition was 1% in experiment [2] and -1% in experiment [3]. Also, the result in experiment [5], in experiment [6], in experiment [7] and in experiment [8] was inactive.

In the case of `COc1ccc(NC(=O)c2ccc(Br)c(C)c2)cc1N1CCN(CCCc2c[nH]c3ccccc23)CC1`, the values for the growth inhibition in experiment [1] and in experiment [4] were 64% (active) and 102% (active), respectively. Besides, the inhibition was 21% in experiment [2] and 0% in experiment [3]. Further, the outcome in experiment [5], in experiment [6], in experiment [7] and in experiment [8] was inactive.

`O=C1CCCN1CCCNCc1cccc(-c2ccc(-c3nc4ccc(C(F)(F)F)cc4[nH]3)cc2)c1`: the growth inhibition in experiment [1] was 96% (active); in experiment [4], 101% (active). The inhibition in experiment [2] was 15%; in experiment [3], -3%. Moreover, the outcome in experiment [5], in experiment [6], in experiment [7] and in experiment [8] was inactive.

Turning to `CCCN(CCC)CCCNc1ccc(C(=O)Nc2ccc(OCC)cc2)cc1[N+](=O)[O-]`, the growth inhibition in experiment [1] is 2%; in experiment [4] it was 89% (active). Also, the inhibition in experiment [2] is 7%; in experiment [3], -4%. Besides, the result in experiment [5], in experiment [6], in experiment [7] and in experiment [8] was inactive.

Turning to `Cc1ccc(N2CCc3c(-c4cc5cccnc5nc4C)cc(C)nc32)c(Cl)c1`, the growth inhibition in experiment [1] was 90% (active); in experiment [4], 96% (active). For the same molecule, the values for the inhibition in experiment [2] and in experiment [3] were -14% and 3%, respectively. Besides, the outcome in experiment [5], in experiment [6], in experiment [7] and in experiment [8] was inactive.

As for `NCC(=O)Nc1cccc(Nc2nccc(-c3c(-c4cccc(NC(=O)c5ccccc5)c4)nn4ccccc34)n2)c1`, the figures for the growth inhibition in experiment [1] and in experiment [4] were 87% (active) and 96% (active), respectively. Moreover, the figures for the inhibition in experiment [2] and in experiment [3] were 45% and 0%, respectively. Besides, the outcome in experiment [5], in experiment [6], in experiment [7] and in experiment [8] was inactive.

With `c1ccc(-c2csc(Nc3nc4cc5c(cc4s3)OCO5)n2)nc1`, the growth inhibition was 99% (active) in experiment [1] and 81% (active) in experiment [4]. Further, the values for the inhibition in experiment [2] and in experiment [3] were 46% and -3%, respectively. Further, the outcome in experiment [5], in experiment [6], in experiment [7] and in experiment [8] was inactive.

Regarding `COc1ccc2c(=O)c(-c3ccc(OC(F)(F)F)cc3)c(C)[nH]c2c1`, the growth inhibition in experiment [1] is 96% (active); in experiment [4], 97% (active). For the same molecule, the inhibition in experiment [2] is 0%; in experiment [3] it was -3%. Besides, the result in experiment [5], in experiment [6], in experiment [7] and in experiment [8] was inactive.

In the case of `Nc1ccc(-c2nc3ccc(Oc4ccc5nc(-c6ccc(N)cc6)[nH]c5c4)cc3[nH]2)cc1`, the growth inhibition is 99% (active) in experiment [1] and 100% (active) in experiment [4]. Besides, the inhibition is 18% in experiment [2] and 7% in experiment [3]. The outcome in experiment [5], in experiment [6], in experiment [7] and in experiment [8] was inactive.

On to `CCCc1cc(N2CCC(N3CCCC3)CC2)nc(Nc2ccc(OC)cc2)n1`, for which the growth inhibition was 14% in experiment [1] and 94% (active) in experiment [4]. Moreover, the inhibition is 15% in experiment [2] and 6% in experiment [3]. In addition, the outcome in experiment [5], in experiment [6], in experiment [7] and in experiment [8] was inactive.

For the molecule `CN1CCN(c2ccc(Nc3c4ccccc4nc4ccccc34)cc2)CC1`, the growth inhibition in experiment [1] is 94% (active); in experiment [4] it was 100% (active). Moreover, the inhibition in experiment [2] was -3%; in experiment [3], -4%. The outcome in experiment [5], in experiment [6], in experiment [7] and in experiment [8] was inactive.

For the molecule `O=C(NC1CC1)c1ccc(Cn2c(SCc3cccc([N+](=O)[O-])c3)nc3ccccc3c2=O)cc1`, the growth inhibition in experiment [1] was 65% (active); in experiment [4], 91% (active). Further, the inhibition in experiment [2] is 12%; in experiment [3], 1%. Also, the result in experiment [5], in experiment [6], in experiment [7] and in experiment [8] was inactive.

For the molecule `Cc1ccc([N+](=O)[O-])cc1NC(=O)N(CC(O)c1ccccc1)C1CCCCC1` (stereo not given), the growth inhibition was 98% (active) in experiment [1] and 100% (active) in experiment [4]. The values for the inhibition in experiment [2] and in experiment [3] were 11% and 6%, respectively. For the same molecule, the outcome in experiment [5], in experiment [6], in experiment [7] and in experiment [8] was inactive.

On to `Cc1c(C(=O)Nc2cc(Sc3ccc(F)cc3)cc([N+](=O)[O-])c2)sc2ncn(Cc3ccccc3F)c(=O)c12`, for which the values for the growth inhibition in experiment [1] and in experiment [4] were 45% and 98% (active), respectively. The values for the inhibition in experiment [2] and in experiment [3] were 2% and 5%, respectively. The result in experiment [5], in experiment [6], in experiment [7] and in experiment [8] was inactive.

On to `COc1cc2c(cc1OC)CC(NCCCCCCNCCc1ccc(Cl)cc1)CC2` (stereo not given), for which the growth inhibition was -1% in experiment [1] and 98% (active) in experiment [4]. Further, the inhibition was 50% (active) in experiment [2] and 1% in experiment [3]. Moreover, the outcome in experiment [5], in experiment [6], in experiment [7] and in experiment [8] was inactive.

One may read the inhibition as the relative decrease from the control value, in per cent.
